hERG WT inh = KCNH2 (human, wildtype) channel inhibition | 340,000 tested, 0.37% active | activity change, % at 1.84 µM | U2OS, BacMam KCNH2, thallium flux FluxOr; active compounds read low | AID 720551 | Q12809;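 active means maximum activity change below -70%; inconclusive means maximum activity change between -70% and -50%; inactive means maximum activity change above -50%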
Target sequence (Q12809 whole entry, looked up): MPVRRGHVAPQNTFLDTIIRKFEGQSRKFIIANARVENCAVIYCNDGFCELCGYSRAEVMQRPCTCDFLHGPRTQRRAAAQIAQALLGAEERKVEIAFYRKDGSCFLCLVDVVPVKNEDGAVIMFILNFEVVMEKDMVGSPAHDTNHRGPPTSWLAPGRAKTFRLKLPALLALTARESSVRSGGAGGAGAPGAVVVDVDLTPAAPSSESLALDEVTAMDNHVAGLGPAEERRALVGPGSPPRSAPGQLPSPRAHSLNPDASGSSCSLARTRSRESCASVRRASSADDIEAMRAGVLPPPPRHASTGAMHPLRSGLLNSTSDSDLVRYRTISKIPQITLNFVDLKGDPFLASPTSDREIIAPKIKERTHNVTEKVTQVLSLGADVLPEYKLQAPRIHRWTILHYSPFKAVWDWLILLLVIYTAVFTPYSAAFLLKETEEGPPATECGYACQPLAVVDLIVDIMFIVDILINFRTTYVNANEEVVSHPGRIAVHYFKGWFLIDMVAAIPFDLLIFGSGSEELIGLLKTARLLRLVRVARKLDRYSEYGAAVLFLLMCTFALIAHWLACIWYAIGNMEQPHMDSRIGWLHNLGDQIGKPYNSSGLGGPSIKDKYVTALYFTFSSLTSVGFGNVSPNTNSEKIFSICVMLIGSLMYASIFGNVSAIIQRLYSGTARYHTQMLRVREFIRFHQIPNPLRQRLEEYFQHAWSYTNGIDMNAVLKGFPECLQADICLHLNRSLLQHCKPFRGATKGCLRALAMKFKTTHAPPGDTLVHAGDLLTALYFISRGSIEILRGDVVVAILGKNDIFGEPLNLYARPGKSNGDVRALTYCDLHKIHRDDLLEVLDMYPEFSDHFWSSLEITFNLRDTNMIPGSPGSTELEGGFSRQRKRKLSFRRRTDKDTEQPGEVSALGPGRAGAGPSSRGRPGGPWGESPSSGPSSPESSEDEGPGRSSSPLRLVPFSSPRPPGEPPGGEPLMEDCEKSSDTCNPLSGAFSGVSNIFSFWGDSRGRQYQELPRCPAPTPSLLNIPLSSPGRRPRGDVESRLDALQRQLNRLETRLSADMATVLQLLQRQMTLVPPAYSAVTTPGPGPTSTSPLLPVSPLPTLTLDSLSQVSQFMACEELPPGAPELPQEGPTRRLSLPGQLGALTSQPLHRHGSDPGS
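U2OS cells were transduced with wild-type KCNH2 virus (2.03 x 10^8 / mL) for 4 h at room temperature, then cultured overnight at 37 C. Thallium flux was read with FluxOr dye. Rate constants were normalized to DMSO controls.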
SW480 rerep = induces DNA re-replication in SW480 colon adenocarcinoma cells. SW480 DNA re-replication, Hoechst DNA content imaging, 48 h. 340,000 tested, 1.8% active. AID 624297. Potency, µM (series often up to 46.1 µM), actives largely listed as activators; further: nearly all actives have a fitted effect of over 55% in size
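DNA re-replication was detected as more nuclei of elevated Hoechst intensity after 48 hr exposure to compound (23 nL pinned per well of 250 cells).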
MCF10A rereplic = inducers of DNA re-replication in MCF 10A breast cells. MCF 10A DNA re-replication, Hoechst nuclear intensity, 48 h. AID 624296. Potency, µM (top dose mostly 46.1 µM), usual class: activators. 350,000 tested, 2.9% active; further: nearly all actives have a fitted effect of over 50% in size
KCNH2 3.1 inh = inhibitors of human KCNH2 3.1 potassium channel isoform; U2OS KCNH2 3.1, thallium flux FluxOr; active compounds read low; activity change, % (tested at about 1.8 µM); 340,000 tested, 0.95% active; AID 720553;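 active means maximum activity change below -70%; inconclusive means maximum activity change from -70% to -50%; inactive means maximum activity change above -50%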;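 further: thallium influx rate constant from kinetic fluorescence after stimulation buffer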
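Kinetic fluorescence (2 min after stimulation buffer) measures Tl+ influx through KCNH2 3.1 expressed by viral transduction in U2OS cells; the rate constant is normalized against DMSO controls serving as positive and negative references.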
KB-3-1 tox = KB-3-1 parental cell cytotoxicity | KB-3-1 viability, CellTiter-Glo ATP luminescence, 72 h | Potency, µM (titrated, usually from 46.1 µM), hits mostly cytotoxic | 400,000 tested, 1.4% active | AID 1347075; further: nearly all actives have a fitted effect of over 60% in size
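Multi-concentration cytotoxicity screen in KB-3-1 cells grown in DMEM lacking phenol red with 10% FBS. After 72 h at 37 °C with compound, ATP-dependent luminescence was recorded.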
KB-V1 MDR tox = KB-V1 MDR subline cytotoxicity | 400,000 tested, 3.4% active | KB-V1 MDR cells viability, CellTiter-Glo, 72 h | AID 1347076 | Potency, µM (series often up to 46.1 µM), most hits filed as cytotoxic; further: nearly all actives have a fitted effect of over 60% in size
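Following 72 h at 37 degrees C with compound, KB-V1 cell viability was read by CellTiter-Glo luminescence, medium being phenol-red-free DMEM plus 10% FBS; concentration-response parameters came from normalized, curve-fitted qHTS data.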
A number is an active result; n = inactive; u = inconclusive; x = not tested or not shown; [ ] = another dose, or the depositor's remark. Rows were chosen to be rich in hits. Some 7.6% of all compounds tested hit in one or more screens of this group. Unless noted, the call rests on the fitted dose curve; in most records, active means well fitted curve in the direction sought with a large enough effect; inconclusive means small, poorly fitted or top-dose-only effect, or another doubt; inactive means no such curve, though single readings can be large; an effect the other way counts as inactive or inconclusive.

SMILES	hERG WT inh	SW480 rerep	MCF10A rereplic	KCNH2 3.1 inh	KB-3-1 tox	KB-V1 MDR tox
Cc1nc(C(C)N(C)Cc2nc(Cc3ccccc3F)no2)c(C)s1 (centres undefined)	n	n	n	n	n	n
O=C(Nc1ccc(Br)cn1)c1cccc2ccccc12	n	3.26µM	4.11µM	n	n	1.03µM
Cc1cc(C)cc(-n2c(C)cc(/C=N/NC(=O)c3ccncc3)c2C)c1	n	n[1.84 µM]	n	n	n	n
CN(CC(=O)Nc1ccccc1Br)C(=O)c1ccccc1OCc1ccc(Cl)cc1	n	n	n	n	u	5.8µM
CCCNC(=O)CN1CCC(c2nc3ccccc3[nH]2)CC1	n	n	u	n	n	u
CCOC(=O)[C@]12CCCC=C1N(Cc1ccc3c(c1)OCO3)C(=O)[C@H](CC(=O)N1CCC(c3ccccc3)CC1)C2	x	x	x	x	u	23µM
CC(=O)c1ccc(-n2nnnc2SCC(=O)N2CCc3ccccc3C2)cc1	n	u	n	n	n	11.6µM
Cc1cc(NCCN2CCOCC2)n2nc(C)c(-c3ccccc3)c2n1	n	n	n	n	n	n
COc1ccc(C(C(=O)NC2CCCC2)N(CCO)C(=O)Cn2nnc(-c3ccc(C)o3)n2)cc1OC (centres undefined)	n	n	n	n	n	n
O=C(COC(=O)c1cc(=O)[nH]c2ccccc12)NC(=O)c1ccccc1	n	25.9µM	n	n	n	n
Cc1cc(N2CCOCC2)ccc1/C=C1\NC(=O)N(Cc2ccccc2)C1=O	x	n	u	n	n	n
CCN1C(=O)N[C@@H](CCc2ccccc2)C(C(C)=O)=C1C	n	n	n	n	n	n
O=C(NCc1cccc(C(F)(F)F)c1)c1[nH]c(C(F)(F)F)nc1-c1ccccc1	x	x	x	x	n	u
N#C/C(=N\Nc1cccc([N+](=O)[O-])c1)C(=O)c1ccc(Br)cc1	n	n	u	n	3.7µM	1.5µM
COc1ccc(N(CC(=O)Nc2cc(C)on2)S(=O)(=O)c2cc(C)ccc2C)cc1	n	u	n	n	u	5.8µM
O=C(c1ccccc1)[C@@H]1[C@@H](C(=O)c2ccc(F)cc2)[C@@]2(C(=O)Nc3ccccc32)[C@H]2c3ccccc3C=CN12	n	n	n	n	u	u
Cc1ccc(C)c(N2CCN(S(=O)(=O)c3c(C)noc3/C=C/N(C)C)CC2)c1	n	n	21µM	n	u	u
COc1ccc(Cc2noc(CN3CCNC(=O)CC3)n2)cc1OC	n	n	n	n	n	n
COc1cccc(-n2nnnc2SCC(=O)NC2CCCCC2)c1	n	n	n	n	n	n
CCN(CC)c1cc(C(F)(F)F)nc(-c2ccccn2)n1	n	u	u	n	n	18.4µM
COc1cc(C2c3c(-c4cc(C)ccc4O)n[nH]c3C(=O)N2CCCO)ccc1OCCC(C)C (centres undefined)	x	x	x	x	n	n
Cc1ccc(S(=O)(=O)N2CCCCC2CCNC(=O)C(=O)NC2CC2)cc1 (centres undefined)	n	n	n	n	n	8.2µM
CC(C)Oc1cccc(-c2ccnc(N3CCC(C(N)=O)CC3)n2)c1	x	x	x	x	n	n
CCc1noc(C)c1C(=O)NNC(=O)c1cc(OC)c(OC)c(OC)c1	n	18.4µM	n	n	n	n
Cc1cccc(NS(=O)(=O)c2cc3c4c(c2)CCN4C(=O)CC3)c1C	-173.1	n	n	n	n	u
SMILES	hERG WT inh	SW480 rerep	MCF10A rereplic	KCNH2 3.1 inh	KB-3-1 tox	KB-V1 MDR tox
c1ccc(NCc2nc(-c3ccccc3)no2)cc1	n	n	n	n	n	n
Cc1ccc2nc(N/N=C/c3ccccc3C#N)nc(-c3ccccc3)c2c1	n	u	13µM	n	n	u
CC[N+]1(CC(=O)c2ccc(I)cc2)CCCCC1	x	x	x	x	n	n
N#Cc1cc2c(nc1SCC(=O)Nc1nccs1)CCCCC2	n	n	3.7µM	n	n	n
CCC(C)(C(=O)NC1CCCC1)N(Cc1cccs1)C(=O)c1ccc2c(c1)OCO2 (centres undefined)	n	n	n	n	n	u
CCOC(=O)c1cc(-c2ccc(F)cc2)n(CCC(=O)NC2CCN(Cc3ccccc3)CC2)c1C	n	u	u	n	u	n
O=S(=O)(c1ccc(Cl)cc1)N1CCN(C(=S)Nc2ccc(F)c(Cl)c2)CC1	n	n	u	n	n	n
COc1cc(CCNC2=CC(=O)c3ncccc3C2=O)ccc1O	n	15µM	u	n	5.8µM	7.3µM
O=C1N[C@@H](c2ccccc2)COC(=O)[C@@H](Cc2ccc(F)cc2)C/C=C\C[C@H]1CC(=O)N(CCO)Cc1ccccc1	n	u	u	n	21µM	u
COc1ccccc1-c1nn(CCC(=O)Nc2ccccc2)c2nc(C)cc(C)c12	x	x	x	x	n	n
O=C(Nc1nc(-c2ccccc2)c(C(=O)c2ccccc2)s1)c1ccc(S(=O)(=O)N2CCCC2)cc1	n	n	u	n	16.4µM	3.66µM
COc1cccc(-c2csc(N3CCN(C(=S)Nc4ccccc4)CC3)n2)c1	n	n	n	n	n	n
COc1ccc(OC)c(CN2CCCC(C(=O)c3ccccc3SC)C2)c1 (centres undefined)	n	u	u	n	n	n
Cc1cc2cc(C(c3nnnn3CC3CCCO3)N3CCCc4ccccc43)c(=O)[nH]c2cc1C (centres undefined)	n	u	u	n	u	21µM
COc1cc(-c2cc(C(=O)Nc3cccc(C(C)=O)c3)c3ccccc3n2)cc(OC)c1OC	n	n	u	n	u	21µM
S=c1[nH]nc(-c2ccc(Cl)cc2)n1/N=C/c1cccs1	n	9.2µM	n	n	n	n
CSc1ncc2[nH]c(C(O)c3ccccc3)nc2n1 (centres undefined)	n	n	n	n	3.3µM	8.2µM
COC(=O)c1ccc(C(C(=O)NC2CCCCC2)N(Cc2ccc(F)cc2)C(=O)Cc2cccs2)cc1 (centres undefined)	n	n	n	n	n	3.7µM
CCN(CC(=O)Nc1c(F)cccc1F)C(=O)CSCC(=O)Nc1cccc(C)c1	n	n	n	n	u	n
O=C(Nc1ccc2oc(-c3ccccc3F)nc2c1)c1ccc2c(c1)OCCO2	n	n	u	n	n	18.4µM
COc1ccc(CCC(C)NCC2CCCCC2)cc1 (centres undefined)	n	u	u	n	u	20.6µM
C/C(=N/NC(=O)c1cnccn1)c1cccs1	n	n	n	n	n	n
O=C(CCc1ccccc1)NC(NC(=S)Nc1ccc(Cl)cc1)C(Cl)(Cl)Cl (centres undefined)	n	u	n	n	18µM	n
COc1ccc(-c2nc(CSc3nnc(C)n4c3cc3occc34)c(C)o2)cc1OC	x	x	x	x	n	n
O=C(NCc1cccnc1)C(=O)NCC(c1ccco1)N1CCN(c2ccccc2)CC1 (centres undefined)	n	u	n	n	n	9.2µM
O=C(NC1CCCCCC1)C1c2ccccc2C(=O)N1Cc1cccnc1 (centres undefined)	n	n	n	n	n	12µM

Source: PubChem BioAssay (National Center for Advancing Translational Sciences (NCATS))
